Test results reported in the supplement of paper PMC11732987, “Enantioselective OTUD7B fragment discovery through chemoproteomics screening and high-throughput optimisation” (Communications Chemistry, 2025).

How the values were obtained:
Test in all cases: log2 ratio of Biotin-Ahx-Ub-VS probe labelling (fragment/DMSO); higher = less target engagement (more negative = stronger competition), active = hit call of the paper (q ≤ 0.05, log2 ratio ≤ -1)
Settings in all cases: compound concentration: 200 uM; treatment time: 3 h
USP34 = USP34 (UniProt Q70CQ2)
USP34, sequence (Q70CQ2 whole entry, the tested form may be a part): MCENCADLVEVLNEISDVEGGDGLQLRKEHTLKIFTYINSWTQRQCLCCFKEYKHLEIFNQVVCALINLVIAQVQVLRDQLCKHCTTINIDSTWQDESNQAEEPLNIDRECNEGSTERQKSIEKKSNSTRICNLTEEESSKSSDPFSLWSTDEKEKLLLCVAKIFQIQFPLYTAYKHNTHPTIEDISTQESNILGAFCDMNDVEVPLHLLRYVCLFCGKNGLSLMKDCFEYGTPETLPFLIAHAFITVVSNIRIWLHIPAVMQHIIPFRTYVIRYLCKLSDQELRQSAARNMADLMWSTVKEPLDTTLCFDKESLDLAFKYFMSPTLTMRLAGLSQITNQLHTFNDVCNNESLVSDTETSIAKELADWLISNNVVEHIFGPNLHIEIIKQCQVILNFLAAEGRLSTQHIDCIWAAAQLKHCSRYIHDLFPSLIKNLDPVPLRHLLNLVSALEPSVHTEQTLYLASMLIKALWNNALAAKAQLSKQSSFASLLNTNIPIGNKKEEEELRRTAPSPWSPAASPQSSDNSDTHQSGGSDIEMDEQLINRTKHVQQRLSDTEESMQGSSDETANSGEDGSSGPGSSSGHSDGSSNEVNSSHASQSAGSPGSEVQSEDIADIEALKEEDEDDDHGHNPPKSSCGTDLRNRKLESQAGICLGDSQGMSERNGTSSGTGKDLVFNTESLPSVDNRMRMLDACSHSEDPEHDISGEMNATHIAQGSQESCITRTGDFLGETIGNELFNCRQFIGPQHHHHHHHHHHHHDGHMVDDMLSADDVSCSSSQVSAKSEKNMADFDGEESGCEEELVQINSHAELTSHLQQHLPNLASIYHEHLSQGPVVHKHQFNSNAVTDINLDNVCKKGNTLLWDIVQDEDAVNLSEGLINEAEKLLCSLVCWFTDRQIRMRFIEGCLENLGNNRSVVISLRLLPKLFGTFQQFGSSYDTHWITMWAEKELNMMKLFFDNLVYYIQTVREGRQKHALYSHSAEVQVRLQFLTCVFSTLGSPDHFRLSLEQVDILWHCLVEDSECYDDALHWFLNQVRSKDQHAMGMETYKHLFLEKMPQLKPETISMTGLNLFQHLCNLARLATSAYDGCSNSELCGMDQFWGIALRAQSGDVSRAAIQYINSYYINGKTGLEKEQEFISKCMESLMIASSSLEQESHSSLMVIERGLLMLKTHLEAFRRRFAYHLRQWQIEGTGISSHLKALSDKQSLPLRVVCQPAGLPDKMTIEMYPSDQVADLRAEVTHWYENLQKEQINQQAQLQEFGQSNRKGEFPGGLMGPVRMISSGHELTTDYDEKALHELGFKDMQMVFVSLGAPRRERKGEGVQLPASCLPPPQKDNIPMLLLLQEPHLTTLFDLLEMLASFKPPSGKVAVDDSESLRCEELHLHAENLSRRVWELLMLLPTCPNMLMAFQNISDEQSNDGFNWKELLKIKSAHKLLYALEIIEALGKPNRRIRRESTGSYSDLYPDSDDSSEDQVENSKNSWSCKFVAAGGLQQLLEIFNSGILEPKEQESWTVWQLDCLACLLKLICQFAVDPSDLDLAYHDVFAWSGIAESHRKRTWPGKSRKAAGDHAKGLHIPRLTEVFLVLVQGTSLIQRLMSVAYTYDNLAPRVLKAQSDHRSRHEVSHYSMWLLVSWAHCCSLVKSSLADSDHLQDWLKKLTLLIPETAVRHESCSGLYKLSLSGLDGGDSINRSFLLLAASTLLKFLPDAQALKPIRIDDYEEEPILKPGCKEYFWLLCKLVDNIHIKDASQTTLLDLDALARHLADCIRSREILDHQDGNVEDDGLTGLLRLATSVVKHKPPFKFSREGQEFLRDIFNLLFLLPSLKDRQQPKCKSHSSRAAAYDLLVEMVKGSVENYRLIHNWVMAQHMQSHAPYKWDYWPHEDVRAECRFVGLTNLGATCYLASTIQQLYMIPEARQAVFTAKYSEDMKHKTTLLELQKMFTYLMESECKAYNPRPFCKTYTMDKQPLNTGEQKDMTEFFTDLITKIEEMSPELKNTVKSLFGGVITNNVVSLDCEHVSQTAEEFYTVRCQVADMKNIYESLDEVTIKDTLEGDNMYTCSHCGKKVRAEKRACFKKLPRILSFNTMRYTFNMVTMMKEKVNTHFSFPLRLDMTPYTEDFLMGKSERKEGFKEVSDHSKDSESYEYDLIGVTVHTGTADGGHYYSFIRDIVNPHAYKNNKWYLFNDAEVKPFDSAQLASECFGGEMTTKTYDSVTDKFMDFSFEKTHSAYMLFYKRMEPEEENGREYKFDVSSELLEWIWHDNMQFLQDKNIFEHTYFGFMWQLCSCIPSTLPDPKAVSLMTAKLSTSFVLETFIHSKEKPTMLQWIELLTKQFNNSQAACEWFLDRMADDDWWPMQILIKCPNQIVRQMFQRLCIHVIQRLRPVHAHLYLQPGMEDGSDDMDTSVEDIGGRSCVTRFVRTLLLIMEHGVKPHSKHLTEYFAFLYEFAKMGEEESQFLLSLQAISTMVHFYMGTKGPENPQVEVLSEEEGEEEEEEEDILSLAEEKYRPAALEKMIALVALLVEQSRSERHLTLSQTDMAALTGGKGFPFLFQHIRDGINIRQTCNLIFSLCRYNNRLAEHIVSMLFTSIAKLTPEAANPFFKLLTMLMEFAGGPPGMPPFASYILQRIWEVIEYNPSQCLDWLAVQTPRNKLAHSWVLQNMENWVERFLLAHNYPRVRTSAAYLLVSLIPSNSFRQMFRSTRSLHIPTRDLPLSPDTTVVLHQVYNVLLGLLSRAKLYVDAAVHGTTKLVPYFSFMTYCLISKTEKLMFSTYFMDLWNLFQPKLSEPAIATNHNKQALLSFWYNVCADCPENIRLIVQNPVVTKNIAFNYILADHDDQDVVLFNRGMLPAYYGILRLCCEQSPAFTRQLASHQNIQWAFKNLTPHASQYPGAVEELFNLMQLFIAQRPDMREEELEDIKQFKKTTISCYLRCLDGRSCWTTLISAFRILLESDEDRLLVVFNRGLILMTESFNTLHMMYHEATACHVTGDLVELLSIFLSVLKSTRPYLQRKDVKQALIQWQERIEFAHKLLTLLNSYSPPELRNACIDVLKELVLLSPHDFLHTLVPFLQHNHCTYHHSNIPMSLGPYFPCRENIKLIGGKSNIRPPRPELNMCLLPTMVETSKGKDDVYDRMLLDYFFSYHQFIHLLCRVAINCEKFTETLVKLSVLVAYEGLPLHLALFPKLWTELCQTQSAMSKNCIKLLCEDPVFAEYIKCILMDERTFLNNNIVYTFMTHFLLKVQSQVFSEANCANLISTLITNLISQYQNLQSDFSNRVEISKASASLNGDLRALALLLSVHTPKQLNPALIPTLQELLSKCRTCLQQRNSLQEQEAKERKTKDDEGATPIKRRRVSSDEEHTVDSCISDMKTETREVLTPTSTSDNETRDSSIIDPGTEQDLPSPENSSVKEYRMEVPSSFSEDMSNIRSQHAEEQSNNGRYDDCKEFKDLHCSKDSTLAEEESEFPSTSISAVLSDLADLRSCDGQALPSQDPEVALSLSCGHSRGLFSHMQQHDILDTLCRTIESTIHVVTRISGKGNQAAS
How it was run: (§1)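 In triplicate, 495 µg of HEK293T lysate per sample was incubated with fragment at 200 µM or vehicle for 3 h. Biotin-Ahx-Ub-VS was then added to 0.5 µM final for 1 h, and labelled DUBs were captured with NeutrAvidin, digested with LysC and trypsin, and measured by diaPASEF LC-MS/MS. Data are average log2 fragment/vehicle ratios by unpaired t-test from global-median-normalised Spectronaut label-free quantities, restricted to proteins with ≥2 unique peptides.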

USP36 = biological target: T1, USP36 (UniProt Q9P275)
T1 sequence (whole entry): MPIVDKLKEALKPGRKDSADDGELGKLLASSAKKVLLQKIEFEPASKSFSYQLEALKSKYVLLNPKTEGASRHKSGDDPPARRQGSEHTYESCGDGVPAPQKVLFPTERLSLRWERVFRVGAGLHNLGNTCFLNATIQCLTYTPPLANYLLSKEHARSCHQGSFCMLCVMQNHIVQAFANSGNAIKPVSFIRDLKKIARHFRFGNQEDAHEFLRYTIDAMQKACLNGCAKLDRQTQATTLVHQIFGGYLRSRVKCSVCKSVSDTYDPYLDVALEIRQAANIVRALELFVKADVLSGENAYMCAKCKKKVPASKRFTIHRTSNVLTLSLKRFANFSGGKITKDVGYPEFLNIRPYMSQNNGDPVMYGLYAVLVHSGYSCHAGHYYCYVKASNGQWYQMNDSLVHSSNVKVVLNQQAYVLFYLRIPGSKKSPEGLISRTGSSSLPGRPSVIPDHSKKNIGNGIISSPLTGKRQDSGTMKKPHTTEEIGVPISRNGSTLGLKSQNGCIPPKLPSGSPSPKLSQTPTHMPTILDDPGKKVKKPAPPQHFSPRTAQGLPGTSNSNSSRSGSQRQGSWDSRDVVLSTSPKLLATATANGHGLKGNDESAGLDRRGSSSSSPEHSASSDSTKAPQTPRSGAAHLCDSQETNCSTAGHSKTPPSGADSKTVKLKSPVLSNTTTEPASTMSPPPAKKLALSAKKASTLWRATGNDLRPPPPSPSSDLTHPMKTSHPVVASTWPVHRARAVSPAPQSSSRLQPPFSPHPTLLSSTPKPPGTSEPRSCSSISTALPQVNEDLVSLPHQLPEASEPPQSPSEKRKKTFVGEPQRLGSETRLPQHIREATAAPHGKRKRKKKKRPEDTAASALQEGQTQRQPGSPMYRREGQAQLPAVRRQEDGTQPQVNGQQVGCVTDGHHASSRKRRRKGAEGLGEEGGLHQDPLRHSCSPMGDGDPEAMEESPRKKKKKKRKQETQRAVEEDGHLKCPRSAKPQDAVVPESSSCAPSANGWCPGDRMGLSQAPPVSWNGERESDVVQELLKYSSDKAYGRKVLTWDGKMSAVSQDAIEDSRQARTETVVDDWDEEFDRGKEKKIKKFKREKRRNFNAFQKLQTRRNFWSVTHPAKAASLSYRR
How it was run: as §1

USP38 = biological target: T2, USP38 (UniProt Q8NB14)
T2 sequence (whole entry): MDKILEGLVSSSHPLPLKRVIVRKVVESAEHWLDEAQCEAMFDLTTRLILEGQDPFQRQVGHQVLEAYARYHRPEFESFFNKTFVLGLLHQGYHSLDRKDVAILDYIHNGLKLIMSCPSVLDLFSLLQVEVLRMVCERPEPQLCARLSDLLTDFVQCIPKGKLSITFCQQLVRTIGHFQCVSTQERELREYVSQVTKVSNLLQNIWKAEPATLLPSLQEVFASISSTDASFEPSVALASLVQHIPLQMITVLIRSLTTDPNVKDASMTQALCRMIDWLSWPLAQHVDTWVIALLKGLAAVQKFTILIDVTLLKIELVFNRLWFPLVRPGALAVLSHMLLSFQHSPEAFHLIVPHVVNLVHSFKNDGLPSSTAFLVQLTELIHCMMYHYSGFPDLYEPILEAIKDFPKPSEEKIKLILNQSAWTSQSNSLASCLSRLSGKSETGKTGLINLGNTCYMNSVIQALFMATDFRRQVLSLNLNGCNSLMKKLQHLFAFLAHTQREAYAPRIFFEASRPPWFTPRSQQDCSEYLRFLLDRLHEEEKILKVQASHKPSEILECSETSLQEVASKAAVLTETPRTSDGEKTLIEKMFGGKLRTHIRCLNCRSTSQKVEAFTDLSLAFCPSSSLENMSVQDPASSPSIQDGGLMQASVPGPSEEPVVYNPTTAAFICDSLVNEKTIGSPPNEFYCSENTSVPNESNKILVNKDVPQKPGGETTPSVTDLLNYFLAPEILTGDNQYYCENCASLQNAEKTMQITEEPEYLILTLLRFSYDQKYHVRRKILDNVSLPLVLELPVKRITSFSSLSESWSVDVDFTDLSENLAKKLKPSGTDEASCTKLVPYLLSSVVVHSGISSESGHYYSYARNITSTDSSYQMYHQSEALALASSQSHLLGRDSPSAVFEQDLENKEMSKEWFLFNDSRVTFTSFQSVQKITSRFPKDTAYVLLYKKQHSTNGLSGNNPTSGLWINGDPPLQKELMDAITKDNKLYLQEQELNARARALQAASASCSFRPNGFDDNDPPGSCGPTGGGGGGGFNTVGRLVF
How it was run: as §1

USP39 = biological target: T3, USP39 (UniProt Q53GS9)
T3 sequence (whole entry): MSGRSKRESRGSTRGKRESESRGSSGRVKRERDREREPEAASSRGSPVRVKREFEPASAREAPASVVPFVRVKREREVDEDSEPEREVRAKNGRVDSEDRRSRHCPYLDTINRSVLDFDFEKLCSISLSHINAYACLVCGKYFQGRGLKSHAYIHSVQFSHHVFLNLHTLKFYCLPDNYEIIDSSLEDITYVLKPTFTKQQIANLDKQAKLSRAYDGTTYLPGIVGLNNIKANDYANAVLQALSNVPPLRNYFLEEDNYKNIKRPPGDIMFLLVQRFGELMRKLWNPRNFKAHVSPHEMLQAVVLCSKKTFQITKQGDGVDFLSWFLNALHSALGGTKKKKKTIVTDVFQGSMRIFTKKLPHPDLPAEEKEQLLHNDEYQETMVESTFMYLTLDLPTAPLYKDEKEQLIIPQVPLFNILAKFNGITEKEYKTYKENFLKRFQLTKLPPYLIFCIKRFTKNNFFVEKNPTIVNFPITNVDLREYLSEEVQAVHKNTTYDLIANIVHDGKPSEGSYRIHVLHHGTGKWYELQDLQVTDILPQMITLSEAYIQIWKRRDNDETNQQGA
How it was run: as §1

USP4 = biological target: T4, USP4 (UniProt Q13107)
T4 sequence (whole entry): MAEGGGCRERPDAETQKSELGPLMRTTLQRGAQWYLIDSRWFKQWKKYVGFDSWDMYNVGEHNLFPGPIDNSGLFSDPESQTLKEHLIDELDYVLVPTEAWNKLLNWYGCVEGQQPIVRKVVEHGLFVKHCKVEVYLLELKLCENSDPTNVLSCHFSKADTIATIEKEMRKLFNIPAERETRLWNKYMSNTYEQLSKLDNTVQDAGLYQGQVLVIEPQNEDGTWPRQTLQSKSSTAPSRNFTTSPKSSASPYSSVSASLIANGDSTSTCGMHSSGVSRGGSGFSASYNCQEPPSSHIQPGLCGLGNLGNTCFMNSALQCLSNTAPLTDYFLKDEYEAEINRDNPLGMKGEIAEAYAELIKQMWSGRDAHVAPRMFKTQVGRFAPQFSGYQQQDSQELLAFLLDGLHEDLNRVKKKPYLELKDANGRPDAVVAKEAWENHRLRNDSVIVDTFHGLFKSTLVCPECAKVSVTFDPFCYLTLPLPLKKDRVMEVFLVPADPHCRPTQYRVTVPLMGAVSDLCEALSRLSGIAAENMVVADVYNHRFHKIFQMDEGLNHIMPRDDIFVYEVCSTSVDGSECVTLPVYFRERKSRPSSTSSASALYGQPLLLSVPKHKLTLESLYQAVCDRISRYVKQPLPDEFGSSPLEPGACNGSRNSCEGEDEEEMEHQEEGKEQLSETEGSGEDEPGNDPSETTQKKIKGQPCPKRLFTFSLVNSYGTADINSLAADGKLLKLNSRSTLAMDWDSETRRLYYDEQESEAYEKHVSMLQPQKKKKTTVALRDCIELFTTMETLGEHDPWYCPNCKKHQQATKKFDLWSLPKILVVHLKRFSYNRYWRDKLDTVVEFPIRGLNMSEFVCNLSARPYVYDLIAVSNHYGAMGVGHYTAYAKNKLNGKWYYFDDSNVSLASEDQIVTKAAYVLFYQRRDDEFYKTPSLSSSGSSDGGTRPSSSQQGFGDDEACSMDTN
How it was run: as §1

Measured: log2 ratio of Biotin-Ahx-Ub-VS probe labelling

O=C(CCl)N1CCC(=C(F)CO)C1
inactive: USP34 0.0842 | USP36 -0.125 | USP38 0.0909 | USP39 0.212 | USP4 0.218
